Hit rate of the full screen: of about 16,000 compounds, about 250 (1.6%) were called active. The entries come from a sample that favours actives as a whole. Unmarked numbers belong to inactive results.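 How the source made its calls: active means inhibition above the average over every tested compound plus 3 SD (cut at about 40% in these data); inactive means the rest.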

Drawing on PubChem BioAssay AID687043 (Milwaukee Institute for Drug Discovery, 2013), this text covers inhibition for 92 molecules.

The subject of the test is Hepatitis C virus NS3 helicase. The test is described as follows: HCV NS3 helicase inhibitors, primary screen, biochemical, fluorescence polarization, ChemBridge library (AID 687043). As to conditions: NS3h Cy5-dT15 DNA binding, at 100 µM, hits give high values. In general terms: In fluorescence polarisation assays a small probe gives low polarisation when free and higher when bound to something large.
Consider `CC(C)Oc1ccc(/C=C(/NC(=O)c2ccccc2)C(=O)Nc2ccccc2)cc1`, for which the inhibition (usually the relative decrease from the control value, in per cent) was 14.7%.

Turning to `COc1ccccc1CNC(=O)C1CC(=O)N(c2ccc(F)cc2)C1` (configuration not stated), the inhibition is 1.7%.

For `O=C(COc1ccc(Br)cc1)Nc1cccc2nsnc12`, the inhibition is 6%.

As to `COc1cc(C=C2C(=O)NC(=O)NC2=O)ccc1OCCOc1ccc([N+](=O)[O-])cc1`, the inhibition is 52.6% (active).

With `O=C(Nc1ccc(Cl)cc1)/C(=C\c1cccc([N+](=O)[O-])c1)NC(=O)c1cccs1`, the inhibition was 0.7%.

Take `Cc1cccc(NC(=O)CSc2ncn[nH]2)c1`: the inhibition is 1.3%.

As for `Cc1cc(/C=C2\C(=O)NC(=O)N(c3ccc4c(c3)OCO4)C2=O)c(C)n1-c1ccc(F)cc1`, the inhibition was 14.5%.

Regarding `O=C1N=C(N2CCCC2)S/C1=C\c1cccc(Br)c1`, the inhibition is 9.8%.

Consider `COc1ccc(CNS(=O)(=O)c2ccc(Cl)cc2)cc1`, for which the inhibition was -5%.

As to `COc1cc(/C=C2/C(=O)N(c3ccccc3)N=C2C)ccc1OC(=O)c1cccs1`, the inhibition is 11.4%.

In the case of `CCOc1ccc(C2=C/C(=C/c3ccc(OC)c(OC)c3)C(=O)O2)cc1`, the inhibition is -0.3%.

As to `Cc1cc(C)n(C(=O)c2cc(F)c(F)cc2Cl)n1`, the inhibition is 3.6%.

Regarding `Cc1nnc(Nc2ccc3c(c2)nc(C)n3Cc2ccccc2)c2ccccc12`, the inhibition is 2.2%.

Turning to `COc1ccc(N2C(=O)C=CC2=O)c([N+](=O)[O-])c1`, the inhibition is 97.8% (active).

On to `O=C1NC(=Nc2ccc(F)cc2)S/C1=C\c1cccs1`, for which the inhibition was 12.6%.

In the case of `O=C1C2ON(c3ccccc3)C(c3ccc(Br)cc3)C2C(=O)N1c1ccccc1C(F)(F)F` (configuration not stated), the inhibition was 13.4%.

Take `Cc1cccc(NC(=O)/C=C/c2ccc(F)cc2)c1`: the inhibition is 2.2%.

Regarding `Cc1ccnc(SC2CC(=O)N(c3ccccc3)C2=O)n1` (configuration not stated), the inhibition was 1.2%.

Consider `COc1ccc2oc(=O)c(-c3ccc(I)cc3)cc2c1`, for which the inhibition is 1.3%.

For `O=C(CC(Nc1ccc2ncccc2c1)c1ccc(F)cc1)c1ccccc1` (configuration not stated), the inhibition is 3.6%.

Consider `CCCCCCN1C(=O)C(O)=C(C(C)=O)C1c1ccc(Br)cc1` (configuration not stated), for which the inhibition was -0.7%.

As to `Cc1ccc(S(=O)(=O)Nc2cc(-c3ccc(F)cc3)[nH]n2)cc1`, the inhibition was -6.5%.

Consider `O=C(/C=C/c1cc(Br)cs1)Nc1cccc(C(F)(F)F)c1`, for which the inhibition is 14.4%.

For `COc1cc(/C=C2/SC(=S)NC2=O)ccc1OCCOCCOc1ccc(C)cc1`, the inhibition was 18.6%.

Turning to `O=C(Nc1c(F)cc(F)cc1Br)c1cc2n(n1)C(C(F)(F)F)CC(c1cccs1)N2` (configuration not stated), the inhibition is 11.4%.

In the case of `FC(F)(F)c1cc(/C=C/c2ccccc2)n[nH]1`, the inhibition is 10.2%.

For `O=C(NCCN1CCOCC1)/C(=C/c1ccc(F)cc1)NC(=O)c1ccccc1`, the inhibition was 15.5%.

As to `COc1ccccc1N1CCN(S(=O)(=O)c2ccc(SC)cc2)CC1`, the inhibition was -1.6%.

In the case of `Cc1ccc(N2C(=O)/C(=C/c3ccc(Oc4ccc([N+](=O)[O-])cn4)cc3)C(=O)NC2=S)cc1`, the inhibition is 25.1%.

As for `COC(=O)C1=C(C)NC2=C(C(=O)c3ccccc32)C1c1ccc(OCc2ccc(F)cc2)c(OC)c1` (configuration not stated), the inhibition was -0.7%.

`O=C(COc1ccc(Br)cc1)Nc1cccc(C(F)(F)F)c1`: the inhibition was 3.2%.

As for `O=C(Nc1nccs1)c1ccc(NC(=O)C2CCCCC2)cc1`, the inhibition is 12.5%.

Take `Cc1ccc(NC2=CC(=O)C=CC2=O)c(C)c1`: the inhibition was -2.9%.

In the case of `O=C(NC(=S)Nc1ccc2oc(-c3ccc(Br)cc3)nc2c1)c1ccco1`, the inhibition was 17%.

With `COc1cc(C(=S)N2CCOCC2)cc(OC)c1OC(=O)c1ccc(Br)cc1`, the inhibition is 15.4%.

In the case of `COc1ccc(Cl)cc1NC(=O)Cn1nc([N+](=O)[O-])cc1C`, the inhibition was 11.3%.

Consider `Cc1ccc(N2NC(=O)/C(=C/c3ccc4c(c3)OCO4)C2=O)cc1Cl`, for which the inhibition is 5.8%.

For the molecule `Cc1ccc(S(=O)(=O)c2ccc(Sc3ccc(Cl)cc3)cc2)cc1`, the inhibition is 15.4%.

For `O=c1[nH][nH]c(=O)c2cc(N3CCCC3)ccc12`, the inhibition was 4.3%.

Take `Oc1ccc(Br)cc1CN1CCN(Cc2ccccn2)CC1`: the inhibition is -7.5%.

For `O=C(NCCc1c[nH]c2ccccc12)c1cccs1`, the inhibition was 8.2%.

Regarding `CC(=O)n1nc(C)c2c(-c3ccccc3)c3cc(Br)ccc3nc21`, the inhibition is 0.3%.

As for `COc1ccc(N=Cc2sccc2C)c([N+](=O)[O-])c1`, the inhibition was 4.3%.

Regarding `O=C(COc1ccccc1)Nc1ccc(NC(=O)COc2ccccc2)cc1`, the inhibition is 2.2%.

On to `CCOc1ccc(NC(=O)CC2S/C(=N/N=C3/CCCc4ccccc43)NC2=O)cc1` (configuration not stated), for which the inhibition is 16.3%.

With `Cc1ccc(C(=O)Nc2ccc(C(C)C)cc2)cc1C`, the inhibition was 3.2%.

In the case of `O=C(NC1C2CC3CC(C2)CC1C3)c1cccc(I)c1` (configuration not stated), the inhibition was 15.2%.

For the molecule `CCN1C(=O)C(=Cc2ccc(O)cc2)C(=O)NC1=S`, the inhibition was 65.4% (active).

Turning to `CCCC(=O)Nc1cccc(NC(=O)c2ccc(-c3ccc(Cl)cc3Cl)o2)c1`, the inhibition is 8.9%.

As for `Cc1cccc(N(CC(=O)O)S(C)(=O)=O)c1`, the inhibition is 4.5%.

Regarding `COc1cccc(C=C2C(=O)NC(=O)NC2=O)c1O`, the inhibition was 15.5%.

For `O=C(NCc1ccccc1)C1CC(=O)N(c2ccc(Cl)cc2)C1` (configuration not stated), the inhibition was 2.8%.

As for `O=C1NN(c2ccccc2)C(=O)/C1=C/c1c(Cl)cccc1Cl`, the inhibition is 8.3%.

`COC(=O)c1cc(C(=O)N(Cc2ccccc2)c2ccccn2)cc([N+](=O)[O-])c1`: the inhibition is 8.4%.

Regarding `Cc1nc2c([N+](=O)[O-])cc(Br)cc2c(=O)[nH]1`, the inhibition is -12.6%.

Turning to `CC(=O)C1=C(C)NC(C)=C(C(C)=O)C1c1cn(-c2ccccc2)nc1-c1cccs1`, the inhibition is 15.6%.

As for `CCN(CC)c1ccc(/C=C2\C(=O)NC(=O)N(C)C2=O)cc1`, the inhibition is 27.7%.

Take `CCC(=O)/C=C1\Sc2ccccc2N1CC`: the inhibition was -1.3%.

Regarding `C=CCN1C(=O)/C(=C\c2cc(OC)c(O)c([N+](=O)[O-])c2)C(=O)NC1=S`, the inhibition was 81.2% (active).

`CCOC(=O)c1ccc(-c2ccc(/C=C(/C#N)C(=O)Nc3ccc4ccccc4c3)o2)cc1`: the inhibition is -1.8%.

`Cc1nc(SCC#N)c(C#N)c(C)c1C`: the inhibition is 9%.

Regarding `COc1ccc(C2C=C(Nc3ccccc3)C(=O)N2c2ccccc2)c(OC)c1` (configuration not stated), the inhibition is -9.5%.

`CCCCNC(=O)C(=O)NCCCOC(C)C`: the inhibition is 4.2%.

For the molecule `COc1cc(/C=C2/SC(=S)N(C)C2=O)ccc1OC(=O)c1cccs1`, the inhibition was 2.6%.

`CCOC(=O)c1ccc(N2NC(=O)/C(=C/c3ccc(O)cc3)C2=O)cc1`: the inhibition was 5.1%.

For `O=C(/C=C/c1cccc([N+](=O)[O-])c1)Nc1ccc(O)c(-c2nc3ccccc3o2)c1`, the inhibition is 12.7%.

Regarding `O=C(/C=C/c1ccc(Cl)cc1)Nc1ccc(-c2nc3ccccc3o2)c(O)c1`, the inhibition was 9.9%.

Turning to `N#Cc1c(N)nc2sc(C(=O)Nc3ccccc3)c(N)c2c1-c1ccco1`, the inhibition was 65.7% (active).

Consider `COc1ccccc1N1CCN(/N=C(/C)c2ccncc2)CC1`, for which the inhibition is -3.7%.

Turning to `O=C(NC(=S)Nc1ccc(-c2nc3cc(Cl)ccc3o2)cc1)c1ccco1`, the inhibition was 124% (active).

With `O=C(/C=C/c1cc2c(cc1Br)OCO2)c1cccc([N+](=O)[O-])c1`, the inhibition was 2.3%.

Turning to `COc1cc(/C=C2/C(=O)NC(=O)N(c3ccc(C)cc3)C2=O)ccc1OCCOc1ccc([N+](=O)[O-])cc1`, the inhibition was 20.3%.

In the case of `CCCOC(=O)Cc1c(O)c2ccccc2[nH]c1=O`, the inhibition is -1.3%.

As to `N#CC(C#N)=C1CCCc2ccccc2N1`, the inhibition was -4.1%.

Regarding `CCOC(=O)c1ccc(NC(=O)CN(c2cccc([N+](=O)[O-])c2)S(=O)(=O)c2ccccc2)cc1`, the inhibition was 24.9%.

In the case of `COc1ccccc1N1CCN(C(=O)c2cnn3c2NC(c2ccc(Br)cc2)CC3C(F)(F)F)CC1` (configuration not stated), the inhibition is 7.2%.

Turning to `CCOc1cc(/C=c2\sc3nc4ccccc4n3c2=O)ccc1OC(C)c1ccccc1` (configuration not stated), the inhibition was 2.5%.

Turning to `CCOC(=O)c1ccc(NC(=O)c2ccccc2OC)cc1`, the inhibition was 17.7%.

As for `CCOC(=O)c1c(-c2ccc(C)cc2C)csc1NC(=S)NC(=O)c1ccccc1`, the inhibition was 3.9%.

Turning to `CCOc1ccccc1NC(=O)c1ccc(CN2CCOCC2)cc1`, the inhibition was 6.1%.

With `COC(=O)c1cc(NC(=O)c2ccc(OC)cc2)cc(C(=O)OC)c1`, the inhibition is 1.9%.

Turning to `COc1ccc(C(=O)Oc2ccc3oc(=O)cc(C)c3c2)cc1OC`, the inhibition was 48.9% (active).

Regarding `Cc1c(C=O)c(=O)oc2c3c4c(cc12)CCCN4CCC3`, the inhibition was 1.3%.

As to `COc1ccc(C2CC(=O)C3=C(C2)Nc2ccccc2NC3c2cccc(Cl)c2)cc1` (configuration not stated), the inhibition was 9.2%.

For `CSc1nsc(SC)c1NC(=O)OCC1([N+](=O)[O-])COC(C)(C)OC1`, the inhibition is 3.2%.

As to `O=C(CN(c1cccc(Br)c1)S(=O)(=O)c1ccccc1)N1CCOCC1`, the inhibition was 3.1%.

Turning to `COc1ccc2c(Cl)c(C(=O)NCc3ccc4c(c3)OCO4)sc2c1`, the inhibition is 17%.

For `COc1ccc(Nc2nc(-c3ccccc3)c3cc(C)ccc3n2)cc1`, the inhibition was 6.7%.

For the molecule `O=C(Nc1ccncc1)c1cc2ccccc2o1`, the inhibition is 11.4%.

In the case of `COc1ccc(CCNC(=O)C(=O)Nc2ccccc2C)cc1OC`, the inhibition is 15.5%.

As to `COc1ccc(-c2noc(-c3ccc(Br)cc3)n2)cc1`, the inhibition was 3.3%.

Regarding `CCOc1cccc2c1N(C(=O)c1ccc(OC)cc1)C(C)(C)C(=S)C2=C1SC(C(=O)OC)=C(C(=O)OC)S1`, the inhibition was 0.9%.
